The test system of assay [1] is PRMT1 (protein arginine N-methyltransferase 1). The assay is described as follows: PRMT1 binders on small-molecule microarrays, primary screen, biochemical, small-molecule microarray, 635 nm fluorescence (AID 1088).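 Note: binding of Prmt1 protein to compounds spotted on small-molecule microarray slides.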 Conditions: small-molecule microarray binding, higher = more signal.
A short description of assay [2]: yeast growth modulation, basal conditions, primary screen, YJM789 clinical isolate, OD600, 24 h (AID 1089).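 Note: growth of clinical yeast isolate S. cerevisiae YJM 789 seeded 1000 cells per well; test concentration not given here.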 Conditions: S. cerevisiae YJM789 growth, higher = more signal, called active from +8 up or from −8 down.
The nature of assay [3]: fission yeast growth modulation, primary screen, strain 972, OD600, 24 h, no modulator (AID 1090).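 Note: basal condition with compound alone and no growth modifier present; test concentration not given here.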 Conditions: S. pombe 972 growth, higher = more signal, called active from +8 up or from −8 down.
Assay [4] in a line: S. cerevisiae growth modulation with rapamycin, primary screen, strain BY4716, OD600, 96 h (AID 1091). Note: test concentration not given here. The following applies: higher = more signal, called active from +8 up or from −8 down.
In assay [5] the target is Torsin-1A-interacting protein 2 (Homo sapiens) (UniProt Q8NFQ8). The assay can be described thus: LULL1 binders on small-molecule microarray, primary screen, cell lysate, human LULL1 lysate, 635/667 nm fluorescence (AID 1092).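 Note: probe is lysate of COS7 cells overexpressing human LULL1; score merges per-feature 667 nm fluorescence with signal-to-noise.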 Conditions: hLULL1 lysate binding, 635 nm fluorescence, higher = more signal.
Chain of Torsin-1A-interacting protein 2 (Homo sapiens) (Q8NFQ8 whole entry, looked up): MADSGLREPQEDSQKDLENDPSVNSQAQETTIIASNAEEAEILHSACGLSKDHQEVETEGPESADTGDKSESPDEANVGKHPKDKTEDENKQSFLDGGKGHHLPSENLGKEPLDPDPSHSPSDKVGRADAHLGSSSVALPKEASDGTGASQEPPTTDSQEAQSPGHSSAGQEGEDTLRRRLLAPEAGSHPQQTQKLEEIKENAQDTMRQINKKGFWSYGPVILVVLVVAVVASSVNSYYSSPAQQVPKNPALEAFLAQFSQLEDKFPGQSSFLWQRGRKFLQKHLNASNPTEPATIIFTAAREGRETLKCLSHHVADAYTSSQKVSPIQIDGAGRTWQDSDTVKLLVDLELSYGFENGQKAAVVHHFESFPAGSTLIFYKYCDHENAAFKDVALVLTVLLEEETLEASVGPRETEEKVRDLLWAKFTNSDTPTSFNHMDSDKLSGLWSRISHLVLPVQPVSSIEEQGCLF
The nature of assay [6]: E. coli growth modulation, two-sided OD650, primary screen, E. coli filamentation project, strain DRC41, 24 h (AID 1093).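 Note: MC1000 strain lacking acrAB efflux and sulA so SOS filamentation is blocked; test concentration not given here.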 The following applies: OD650, 24 h, higher = more signal, called active from +8 up or from −8 down.
Assay [7] in a line: small-molecule microarray binders of probe aLefty2, primary screen, biochemical, biotinylated probe, 635/667 nm fluorescence (AID 1094).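 Note: score merges spot fluorescence near 667 nm with spot signal-to-noise ratio.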 The following applies: higher = more signal.
The subject of assay [8] is Noggin (protein binding on small-molecule microarray). The assay is described as follows: Noggin binders on small-molecule microarray, primary screen, biochemical, 635/667 nm fluorescence (AID 1095).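 Note: score merges 667 nm feature fluorescence with signal to noise over triplicate slides.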 Conditions: 635 nm fluorescence, higher = more signal.
Assay [9] has as its target Neurogenic locus notch homolog protein 3 (Homo sapiens) (UniProt Q9UM47). The assay can be described thus: NOTCH3 binders on small-molecule microarray, primary screen, biochemical, 635/667 nm fluorescence (AID 1096). The following applies: NOTCH3 binding, 635 nm fluorescence, higher = more signal.
Assay [10] can be described thus: small-molecule microarray binders of probe aEGFR, primary screen, biochemical, biotinylated probe, 635/667 nm fluorescence (AID 1097).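 Note: probe is a biotinylated anti-EGFR antibody binding compounds printed on slides; score combines fluorescence near 667 nm and signal to noise of each spot.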 Conditions: higher = more signal.

The structures appear in SMILES notation. Activity calls are given as the source filed them.

Chain of Neurogenic locus notch homolog protein 3 (Homo sapiens) (Q9UM47 whole entry, looked up): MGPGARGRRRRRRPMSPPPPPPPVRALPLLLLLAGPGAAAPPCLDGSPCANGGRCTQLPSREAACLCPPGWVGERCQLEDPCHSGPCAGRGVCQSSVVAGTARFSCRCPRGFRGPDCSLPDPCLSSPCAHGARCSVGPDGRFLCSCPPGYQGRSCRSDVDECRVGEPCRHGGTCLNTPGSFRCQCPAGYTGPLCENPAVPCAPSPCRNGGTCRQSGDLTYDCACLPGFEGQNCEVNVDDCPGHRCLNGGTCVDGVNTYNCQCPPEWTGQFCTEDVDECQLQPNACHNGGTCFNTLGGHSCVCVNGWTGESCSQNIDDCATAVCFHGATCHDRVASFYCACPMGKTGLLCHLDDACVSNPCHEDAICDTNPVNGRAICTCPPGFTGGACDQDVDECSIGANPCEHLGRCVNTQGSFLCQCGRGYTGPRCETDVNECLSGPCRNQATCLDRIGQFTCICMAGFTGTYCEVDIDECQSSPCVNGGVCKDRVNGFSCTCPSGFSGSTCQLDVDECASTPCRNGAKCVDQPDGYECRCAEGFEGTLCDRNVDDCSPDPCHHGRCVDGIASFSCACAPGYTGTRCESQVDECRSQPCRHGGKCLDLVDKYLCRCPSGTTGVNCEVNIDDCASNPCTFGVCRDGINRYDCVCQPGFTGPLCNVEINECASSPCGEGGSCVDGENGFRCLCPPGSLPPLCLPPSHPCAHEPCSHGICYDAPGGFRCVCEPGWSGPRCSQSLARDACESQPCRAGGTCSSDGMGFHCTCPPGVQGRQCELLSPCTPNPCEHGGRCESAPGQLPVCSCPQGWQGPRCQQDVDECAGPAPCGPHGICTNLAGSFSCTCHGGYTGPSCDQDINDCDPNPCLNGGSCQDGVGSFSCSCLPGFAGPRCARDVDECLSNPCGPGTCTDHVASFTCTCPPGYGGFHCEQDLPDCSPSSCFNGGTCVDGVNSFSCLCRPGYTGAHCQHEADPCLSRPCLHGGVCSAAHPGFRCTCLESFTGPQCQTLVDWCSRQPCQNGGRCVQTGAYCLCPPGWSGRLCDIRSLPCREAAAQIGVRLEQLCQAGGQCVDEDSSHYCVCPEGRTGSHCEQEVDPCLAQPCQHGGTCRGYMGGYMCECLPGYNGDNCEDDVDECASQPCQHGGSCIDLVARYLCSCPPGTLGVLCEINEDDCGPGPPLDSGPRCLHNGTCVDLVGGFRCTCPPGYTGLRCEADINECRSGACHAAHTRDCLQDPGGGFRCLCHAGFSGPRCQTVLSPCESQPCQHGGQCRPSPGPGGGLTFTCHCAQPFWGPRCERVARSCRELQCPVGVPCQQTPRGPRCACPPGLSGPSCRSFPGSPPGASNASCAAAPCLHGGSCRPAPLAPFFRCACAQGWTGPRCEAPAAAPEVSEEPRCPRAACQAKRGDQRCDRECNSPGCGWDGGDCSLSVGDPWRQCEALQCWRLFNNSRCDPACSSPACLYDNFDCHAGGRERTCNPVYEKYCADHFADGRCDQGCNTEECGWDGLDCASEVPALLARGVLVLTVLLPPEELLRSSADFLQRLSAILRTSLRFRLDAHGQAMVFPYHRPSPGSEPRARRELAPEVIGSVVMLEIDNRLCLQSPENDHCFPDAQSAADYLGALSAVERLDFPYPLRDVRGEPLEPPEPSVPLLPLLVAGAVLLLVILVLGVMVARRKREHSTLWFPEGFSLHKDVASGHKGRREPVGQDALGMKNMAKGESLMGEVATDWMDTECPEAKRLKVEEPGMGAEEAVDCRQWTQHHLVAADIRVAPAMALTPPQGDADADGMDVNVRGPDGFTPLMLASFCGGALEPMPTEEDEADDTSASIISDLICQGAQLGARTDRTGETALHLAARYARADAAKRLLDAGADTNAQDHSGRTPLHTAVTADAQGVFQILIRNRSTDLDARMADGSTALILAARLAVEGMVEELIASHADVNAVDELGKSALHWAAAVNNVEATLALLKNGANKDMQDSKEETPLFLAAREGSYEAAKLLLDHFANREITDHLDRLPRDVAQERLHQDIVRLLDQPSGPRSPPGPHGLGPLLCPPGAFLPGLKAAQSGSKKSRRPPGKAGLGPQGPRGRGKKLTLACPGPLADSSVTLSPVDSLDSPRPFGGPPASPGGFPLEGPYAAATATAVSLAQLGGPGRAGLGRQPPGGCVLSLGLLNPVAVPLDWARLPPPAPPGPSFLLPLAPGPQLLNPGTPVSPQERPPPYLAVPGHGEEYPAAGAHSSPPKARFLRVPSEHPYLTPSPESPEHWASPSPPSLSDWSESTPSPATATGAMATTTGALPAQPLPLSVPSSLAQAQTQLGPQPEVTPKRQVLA

Turning to `CCCNC(=O)[C@@]1(Sc2ccc(C)cc2)CC(=O)N(C(C)C)[C@@H]1c1ccc(CO)cc1I`, the composite z-score in assay [1] was 1.28; in [5], 2.73; in assay [7] it was 0.0444; in [8], -0.719; in assay [9], -1.2; in assay [10], -0.252. Also, the z-score was -1.08 (inactive) in assay [2], -0.877 (inactive) in assay [3], 1.79 (inactive) in assay [4] and -0.157 (inactive) in assay [6].

Regarding `COc1cc(CO)cc(I)c1O[C@H]1C=C(C(=O)NCCO)C[C@@H](NCC2CCCCC2)[C@@H]1O`, the composite z-score in assay [1] is 0.332; in assay [5], 2.65; in assay [7], -0.0719; in assay [8] it was 0.323; in [9], 0.793; in assay [10] it was -0.067. Moreover, the z-score in assay [2] is -1.94 (inactive); in [3] it was -0.883 (inactive); in assay [4] it was -0.999 (inactive); in [6], 1.69 (inactive).

Take `C=C(CCCC)C(=O)CC[C@H](OC(C)=O)c1ccc(OCCO)cc1`: the composite z-score in assay [1] was -0.0507; in assay [5], -0.835; in assay [7] it was -0.269; in assay [8], -0.469; in [9], -0.829; in [10], -0.16. Besides, the z-score was -1.62 (inactive) in [2], -6.78 (inactive) in [3], -2.54 (inactive) in [4] and 2.19 (inactive) in assay [6].

For `COc1ccc(NC(=O)O[C@H]2[C@@H]3OC(=O)[C@H](Cc4cccc(Br)c4)C/C=C/C[C@@H](Cc4cccc(Br)c4)C(=O)O[C@H]3[C@@H](OC)O[C@@H]2CO)cc1`, the composite z-score in assay [1] is 1.06; in assay [5], 1.36; in assay [7] it was 0.123; in assay [8] it was 0.331; in assay [9] it was 0.656; in [10] it was -0.067. In addition, the z-score in assay [2] is 0.337 (inactive); in assay [3] it was 0.505 (inactive); in assay [4], -0.127 (inactive); in [6] it was 0.904 (inactive).

Regarding `Cc1ccc([C@H]2C(C(=O)O)=C[C@@H](C(C)(C)C)N2S(=O)(=O)c2ccc(C)cc2)cc1`, the composite z-score was determined as 1.39 in [1]; 3.25 in assay [5]; 0.118 in assay [7]; 0.101 in assay [8]; 1.04 in [9]; 0.155 in assay [10]. In addition, the z-score in assay [2] is -0.225 (inactive); in [3], 0.289 (inactive); in assay [4], 0.118 (inactive); in assay [6], -1.01 (inactive).

Take `[N-]=[N+]=NCc1ccccc1[C@@H]1OC(c2ccc(OCCCO)cc2)=N[C@]1(Cc1ccccc1N=[N+]=[N-])C(=O)N1CCCCC1`: the composite z-score in [1] was found to be 1.38; in assay [5], 3.18; in assay [7], 0.0216; in [8] it was 0.345; in [9] it was 0.921; in assay [10], 0.706. Further, the z-score in [2] was -0.0524 (inactive); in assay [3], -1.17 (inactive); in assay [4], 2.24 (inactive); in [6], 0.379 (inactive).

In the case of `COC(=O)[C@@]1(Cc2ccc(F)cc2)[C@H]2c3cc(C(=O)N4CCCC4)n(CC4CC4)c3C[C@H]2CN1C(=O)c1ccccc1`, the composite z-score came to 0.649 in [1]; 3.32 in assay [5]; 0.329 in [7]; 0.577 in assay [8]; 1.1 in assay [9]; 0.358 in [10]. Besides, the z-score in assay [2] is -0.223 (inactive); in [3], 0.64 (inactive); in assay [4], 0.125 (inactive); in assay [6], -0.475 (inactive).

With `C=C(COC)C(=O)CC[C@H](OC(=O)c1cccnc1)c1ccc(CO)o1`, the composite z-score in assay [1] was 1.33; in [5] it was 0.103; in assay [7], -0.132; in assay [8], 1.1; in assay [9], 1.02; in [10] it was -0.0313. Moreover, the z-score was -1.26 (inactive) in [2], -0.292 (inactive) in assay [3], -0.35 (inactive) in assay [4] and -0.252 (inactive) in assay [6].

With `CN1C(=O)[C@@H]2[C@@H](CC(COc3ccccc3)=C([C@H](O)CCc3ccccc3)[C@@H]2CO)C1=O`, the composite z-score was -0.268 in assay [1]; -0.551 in assay [5]; -0.0971 in assay [7]; -0.358 in assay [8]; -0.932 in assay [9]; -0.0947 in assay [10]. Also, the z-score in assay [2] is 0.0937 (inactive); in assay [3], -1.87 (inactive); in assay [4], -0.537 (inactive); in [6] it was 2.41 (inactive).

`CCCC=C(CCC)[C@@H](NC(=O)CCc1ccccc1)c1ccc(C(F)(F)F)cc1`: the composite z-score in assay [1] is 1.1; in assay [5], 3.4; in [7] it was 0.201; in [8] it was 0.0368; in assay [9], 1.12; in [10], -0.0423. Moreover, the z-score in assay [2] is -0.296 (inactive); in assay [3], -1.19 (inactive); in assay [4], 0.654 (inactive); in assay [6], -0.604 (inactive).

Turning to `COc1ccc([Si](C)(C)[C@@H]2[C@@H](CCn3cc([C@H](O)c4ccccc4)nn3)O[C@]3(C(=O)N(c4ccccc4)c4ccccc43)[C@H]2C)cc1`, the composite z-score in assay [1] was 1.11; in assay [5], 0.986; in [7], -0.0998; in assay [8] it was 0.431; in [9], 0.281; in assay [10], -0.0452. In addition, the z-score is -0.613 (inactive) in assay [2], -0.101 (inactive) in [3], 1.43 (inactive) in assay [4] and 1.15 (inactive) in assay [6].

For `COc1cc2c(cc1OC)CN(C(=O)[C@@H]1[C@H]3C(=O)O[C@H](c4ccccc4)[C@H](c4ccccc4)N3[C@H](c3ccc(O)cc3)[C@@]13C(=O)Nc1ccc(C#CCCO)cc13)CC2`, the composite z-score in assay [1] is 1.34; in assay [5], 2.5; in assay [7], -0.0809; in [8], 0.32; in assay [9], 0.667; in assay [10] it was -0.0424. Also, the z-score in assay [2] was 1.09 (inactive); in assay [3] it was 0.673 (inactive); in assay [4] it was 1.81 (inactive); in assay [6], -0.385 (inactive).

Turning to `CC(C)C[C@@H]1NC(=O)[C@@]23C(=O)N[C@@H](Cc4ccccc4)C2[C@H](C)[C@@]2(C)O[C@H]2C3/C=C/C/C=C\CNC(=O)[C@@H](C)NC1=O` (stereo not given in full), the composite z-score in assay [1] was 0.5; in assay [5], -0.408; in [7], -0.178; in assay [8], 0.33; in assay [9], 0.195; in [10], -0.131. The z-score in [2] was -0.939 (inactive); in assay [3], -1.17 (inactive); in [4] it was -1.35 (inactive); in [6], 0.624 (inactive).

On to `CC(C)C[C@@H]1NC(=O)[C@@H]2C[C@H](C(=O)NCCCCCC[N+](C)(C)C)[C@H](c3cccc(OCCO)c3)N2C1=O`, for which the composite z-score in assay [1] is 1.58; in [5], 3.23; in assay [7], -0.135; in assay [8], -0.143; in assay [9], 0.766; in assay [10], -0.0572. Also, the z-score in assay [2] is -0.632 (inactive); in [3], 0.806 (inactive); in assay [4], 0.24 (inactive); in assay [6] it was -0.209 (inactive).

Consider `COCC1C2CC[C@H]3C(OCc4ccc(OC)cc4)OC[C@]4(C)[C@H]3C2=C(CN4C(=O)OC(C)(C)C)[C@H](C)C1COC` (stereo not given in full), for which the composite z-score in assay [1] is 1.57; in assay [5] it was 3.78; in assay [7], 0.0359; in assay [8], 0.372; in [9], 1.05; in assay [10], -0.0656. The z-score in assay [2] was -1.23 (inactive); in assay [3] it was -1.18 (inactive); in assay [4], -0.444 (inactive); in [6], -1.22 (inactive).

The record behind these values is PubChem BioAssay.
